Results on 38 compounds are retold here after the antibiotic and cytotoxicity screens of Wong et al. (2023).

The campaign covered roughly 39,000 compounds. About 3,300 (8.5%) were called active. This is one part of a sample in which actives are shown more often than they occur.

The experiment has as its system HepG2. The experiment in a line: cytotoxicity call (relative viability < 0.9). Particulars: 10 µM.
With `NNc1ccc2[nH]c(=O)[nH]c2c1`, the cytotoxicity call is “inactive”.

As for `COCCNC(=O)C[C@@H]1C[C@H]2c3cc(NC(=O)COC)ccc3O[C@H]2[C@@H](CO)O1`, the cytotoxicity call is “inactive”.

With `C[C@@H]1CN([C@@H](C)CO)C(=O)c2cc(NC(=O)Nc3ccc(C(F)(F)F)cc3)ccc2O[C@@H](C)CCCCO[C@H]1CN(C)C(=O)c1ccccc1`, the cytotoxicity call is “inactive”.

Turning to `COc1ccc(NC(=O)Nc2ccc3c(c2)C(=O)N([C@@H](C)CO)C[C@@H](C)[C@H](CN(C)S(=O)(=O)c2ccc(C)cc2)OCCCC[C@@H](C)O3)cc1`, the cytotoxicity call was “inactive”.

As to `C[C@@H]1CN([C@H](C)CO)C(=O)c2cccc(NS(C)(=O)=O)c2O[C@@H]1CN(C)C(=O)Nc1ccc(F)cc1`, the cytotoxicity call is “inactive”.

With `CC(C)NC(=O)Nc1ccc2c(c1)CC(=O)N([C@H](C)CO)C[C@@H](C)[C@H](CN(C)S(=O)(=O)c1cn(C)cn1)O2`, the cytotoxicity call was “inactive”.

For the compound `C[C@@H]1CN([C@H](C)CO)C(=O)c2cc(C#C[C@@H](C)O)cnc2O[C@@H]1CN(C)C(=O)CN1CCOCC1`, the cytotoxicity call is “inactive”.

`O=Cc1ccc[nH]1`: the cytotoxicity call was “inactive”.

`COc1ccc(NC(=O)Nc2ccc3c(c2)C(=O)N([C@@H](C)CO)C[C@H](C)[C@@H](CN(C)C(=O)C2CCCCC2)OCCCC[C@@H](C)O3)cc1`: the cytotoxicity call was “inactive”.

With `C[C@@H]1[C@@H]([Si](C)(C)F)[C@H](CC(=O)N2Cc3ccccc3C[C@H]2CO)O[C@@]12C(=O)N(c1ccccc1)c1ccccc12`, the cytotoxicity call is “inactive”.

As for `C[C@@H]1CN([C@@H](C)CO)C(=O)c2cccc(NC(=O)c3nc4ccccc4s3)c2O[C@@H]1CN(C)C(=O)Nc1ccc(F)cc1`, the cytotoxicity call is “active”.

For the compound `C[C@@H]1CN([C@H](C)CO)C(=O)Cc2cc(NS(=O)(=O)c3cccs3)ccc2O[C@H]1CN(C)CC1CC1`, the cytotoxicity call is “inactive”.

Take `Cc1ccc(F)cc1NC(=O)CN`: the cytotoxicity call was “inactive”.

Regarding `N[C@H](C(=O)O)[C@@H]1CC(Cl)=NO1`, the cytotoxicity call was “active”.

As for `C[C@H]1CCCCO[C@@H](CN(C)Cc2ccncc2)[C@@H](C)CN([C@@H](C)CO)C(=O)c2cc(NS(C)(=O)=O)ccc2O1`, the cytotoxicity call is “inactive”.

In the case of `C[C@@H]1CN([C@@H](C)CO)C(=O)c2cc(/C=C/c3ccccc3)cnc2O[C@@H]1CN(C)C(=O)CN1CCOCC1`, the cytotoxicity call was “inactive”.

`C[C@@H]1CN([C@@H](C)CO)C(=O)c2cc(C#CCN(C)C)cnc2O[C@@H]1CN(C)C(=O)Nc1ccccc1F`: the cytotoxicity call was “inactive”.

Take `C[N+](C)(CCOc1ccccc1)Cc1ccccc1.O=C([O-])c1cc2ccccc2cc1O`: the cytotoxicity call is “inactive”.

`C[C@H]1CN([C@@H](C)CO)C(=O)c2cccc(NS(=O)(=O)c3ccccc3)c2O[C@@H]1CN(C)Cc1ccc(Cl)c(Cl)c1`: the cytotoxicity call was “inactive”.

For the compound `COc1ccc(C(=O)Nc2ccc(CN3C(=O)[C@]4(O[C@H](CC(=O)N5Cc6ccccc6C[C@H]5CO)[C@@H]([Si](C)(C)c5ccc(OC)cc5)[C@@H]4C)c4ccccc43)cc2)cc1`, the cytotoxicity call is “active”.

Consider `C[C@@H]1CN([C@H](C)CO)S(=O)(=O)c2ccc(C#Cc3cccc(F)c3)cc2O[C@@H]1CN(C)CC1CC1`, for which the cytotoxicity call was “inactive”.

As to `C[C@H](CO)N1C[C@H](C)[C@H](CN(C)Cc2ccc(C(=O)Nc3ccccc3N)cc2)Oc2c(NS(C)(=O)=O)cccc2C1=O`, the cytotoxicity call was “inactive”.

On to `C[C@@H]1CCCCO[C@@H](CN(C)C(=O)Nc2ccc3c(c2)OCO3)[C@H](C)CN([C@H](C)CO)C(=O)c2cc(NS(=O)(=O)c3ccc(Cl)cc3)ccc2O1`, for which the cytotoxicity call was “inactive”.

As to `C[C@H]1CN([C@@H](C)CO)C(=O)Cc2cc(NS(=O)(=O)c3cccs3)ccc2O[C@H]1CN(C)S(C)(=O)=O`, the cytotoxicity call is “inactive”.

On to `CN(C)CCc1cc(Br)c(OCCCNC(=O)/C=C/c2cc(Br)c(OCCN3CCCCC3)c(Br)c2)c(Br)c1`, for which the cytotoxicity call is “active”.

With `CC(C)NC(=O)N(C)C[C@@H]1Oc2ccc(NC(=O)NC3CCCCC3)cc2C(=O)N([C@H](C)CO)C[C@H]1C`, the cytotoxicity call was “inactive”.

As to `CN(C)CC(=O)N[C@H]1CC[C@H](CC(=O)NCCN2CCCCC2)O[C@H]1CO`, the cytotoxicity call is “inactive”.

In the case of `C[C@H](CO)N1C[C@H](C)[C@@H](CN(C)S(=O)(=O)c2ccc(Cl)cc2)Oc2ccc(NC(=O)CCCN(C)C)cc2CC1=O`, the cytotoxicity call was “inactive”.

Regarding `O=C(C=Cc1ccc(O)cc1)c1ccccc1O`, the cytotoxicity call was “inactive”.

On to `N=C(N)Nc1nc(=O)c2ccccc2[nH]1`, for which the cytotoxicity call was “inactive”.

With `COc1ccc(CN(C)C[C@@H]2OCCCC[C@@H](C)Oc3ccc(NC(=O)Nc4ccc(C(F)(F)F)cc4)cc3C(=O)N([C@@H](C)CO)C[C@@H]2C)cc1`, the cytotoxicity call was “active”.

As for `O=C(C[C@@H]1C=C[C@H](NC(=O)c2cnccn2)[C@@H](CO)O1)NCc1ccccc1F`, the cytotoxicity call is “inactive”.

Take `COC(=O)N[C@H](C(=O)N1CC2(CC2)C[C@H]1c1nc(-c2ccc3c(c2)C(F)(F)c2cc(-c4ccc5nc([C@@H]6[C@H]7CC[C@H](C7)N6C(=O)[C@@H](NC(=O)OC)C(C)C)[nH]c5c4)ccc2-3)c[nH]1)C(C)C`: the cytotoxicity call is “inactive”.

Regarding `C[C@@H]1CN([C@@H](C)CO)C(=O)CCCn2nncc2CO[C@@H]1CN(C)C(=O)C1CC1`, the cytotoxicity call was “inactive”.

As for `COc1ccc(CN(C)C[C@H]2Oc3c(NC(=O)Nc4ccc(C(F)(F)F)cc4)cccc3C(=O)N([C@H](C)CO)C[C@@H]2C)cc1`, the cytotoxicity call is “inactive”.

For `C[C@H](CO)N1C[C@H](C)[C@H](CN(C)Cc2ccc(Cl)c(Cl)c2)Oc2ccc(NC(=O)Nc3ccc(F)cc3)cc2C1=O`, the cytotoxicity call is “active”.

In the case of `C[C@H]1CN([C@@H](C)CO)S(=O)(=O)c2ccc(C#CCN(C)C)cc2O[C@H]1CN(C)S(=O)(=O)c1cccc(F)c1`, the cytotoxicity call is “inactive”.

On to `Cc1ccc(S(=O)(=O)N[C@H]2CC[C@@H](CC(=O)NCc3ccc(Cl)c(Cl)c3)O[C@@H]2CO)cc1`, for which the cytotoxicity call was “inactive”.
